Measured values published in the supplement of paper PMC11732987, “Enantioselective OTUD7B fragment discovery through chemoproteomics screening and high-throughput optimisation” (Communications Chemistry, 2025).

Key:
Assay in all cases: log2 ratio of Biotin-Ahx-Ub-VS probe labelling (fragment/DMSO); higher = less target engagement (more negative = stronger competition), active = hit call of the paper (q ≤ 0.05, log2 ratio ≤ -1)
Details in all cases: compound concentration: 200 uM; treatment time: 3 h
USP42 = target: T1, USP42 (UniProt Q9H9J4)
T1 sequence (whole entry): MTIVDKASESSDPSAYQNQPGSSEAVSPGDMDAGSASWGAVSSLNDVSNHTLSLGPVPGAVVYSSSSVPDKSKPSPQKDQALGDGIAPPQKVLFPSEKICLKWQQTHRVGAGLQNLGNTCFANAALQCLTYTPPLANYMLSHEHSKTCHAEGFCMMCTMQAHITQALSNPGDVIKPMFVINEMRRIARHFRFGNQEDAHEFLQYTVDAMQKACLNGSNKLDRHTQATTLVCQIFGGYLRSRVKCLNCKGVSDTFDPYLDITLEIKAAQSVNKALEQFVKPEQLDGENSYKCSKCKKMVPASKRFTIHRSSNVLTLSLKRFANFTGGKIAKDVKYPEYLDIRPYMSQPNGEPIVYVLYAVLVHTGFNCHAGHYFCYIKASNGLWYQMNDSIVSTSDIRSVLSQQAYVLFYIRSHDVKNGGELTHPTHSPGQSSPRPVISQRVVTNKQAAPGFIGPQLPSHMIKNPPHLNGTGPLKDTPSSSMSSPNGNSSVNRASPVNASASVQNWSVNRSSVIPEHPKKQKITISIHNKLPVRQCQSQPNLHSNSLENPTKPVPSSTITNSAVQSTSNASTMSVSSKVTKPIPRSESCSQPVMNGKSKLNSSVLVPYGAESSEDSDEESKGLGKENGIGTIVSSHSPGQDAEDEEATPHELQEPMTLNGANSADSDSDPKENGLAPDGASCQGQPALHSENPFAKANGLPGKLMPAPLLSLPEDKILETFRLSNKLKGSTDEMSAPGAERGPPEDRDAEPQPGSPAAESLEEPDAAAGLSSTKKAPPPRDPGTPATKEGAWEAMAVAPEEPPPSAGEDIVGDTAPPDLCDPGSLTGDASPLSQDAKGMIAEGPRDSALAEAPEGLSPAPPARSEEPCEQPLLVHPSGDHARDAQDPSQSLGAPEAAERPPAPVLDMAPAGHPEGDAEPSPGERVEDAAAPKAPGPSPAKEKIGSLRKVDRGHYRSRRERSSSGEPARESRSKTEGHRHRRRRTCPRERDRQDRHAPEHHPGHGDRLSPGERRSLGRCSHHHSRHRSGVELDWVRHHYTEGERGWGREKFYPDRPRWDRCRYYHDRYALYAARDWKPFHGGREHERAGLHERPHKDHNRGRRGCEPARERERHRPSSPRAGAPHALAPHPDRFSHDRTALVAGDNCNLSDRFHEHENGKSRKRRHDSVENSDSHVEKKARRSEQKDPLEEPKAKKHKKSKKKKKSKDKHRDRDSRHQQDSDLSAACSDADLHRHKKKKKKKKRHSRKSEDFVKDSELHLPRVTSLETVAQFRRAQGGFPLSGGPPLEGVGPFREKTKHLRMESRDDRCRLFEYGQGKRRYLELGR
In short: (§1)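 Triplicate samples of HEK293T lysate, 495 µg each, received fragment at 200 µM or vehicle for 3 h, followed by Biotin-Ahx-Ub-VS (0.5 µM final) for 1 h. After NeutrAvidin enrichment of labelled DUBs and LysC/trypsin digestion, peptides were run by diaPASEF LC-MS/MS. The values are average log2 fragment/vehicle ratios from global-median-normalised Spectronaut label-free quantities, tested by unpaired t-test on proteins having ≥2 unique peptides.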

USP46 = USP46 (UniProt P62068)
Sequence of USP46 (P62068 whole entry): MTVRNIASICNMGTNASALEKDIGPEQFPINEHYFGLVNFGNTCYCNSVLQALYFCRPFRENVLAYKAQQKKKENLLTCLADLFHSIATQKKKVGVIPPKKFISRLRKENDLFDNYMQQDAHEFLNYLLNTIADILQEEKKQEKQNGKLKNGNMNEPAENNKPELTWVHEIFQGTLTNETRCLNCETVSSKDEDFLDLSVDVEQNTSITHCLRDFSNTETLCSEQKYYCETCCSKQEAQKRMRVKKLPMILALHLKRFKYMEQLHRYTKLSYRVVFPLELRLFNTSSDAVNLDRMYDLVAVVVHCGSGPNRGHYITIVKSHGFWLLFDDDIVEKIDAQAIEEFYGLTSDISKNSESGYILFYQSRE
In short: as §1

USP47 = target: T2, USP47 (UniProt Q96K76)
T2 sequence (whole entry): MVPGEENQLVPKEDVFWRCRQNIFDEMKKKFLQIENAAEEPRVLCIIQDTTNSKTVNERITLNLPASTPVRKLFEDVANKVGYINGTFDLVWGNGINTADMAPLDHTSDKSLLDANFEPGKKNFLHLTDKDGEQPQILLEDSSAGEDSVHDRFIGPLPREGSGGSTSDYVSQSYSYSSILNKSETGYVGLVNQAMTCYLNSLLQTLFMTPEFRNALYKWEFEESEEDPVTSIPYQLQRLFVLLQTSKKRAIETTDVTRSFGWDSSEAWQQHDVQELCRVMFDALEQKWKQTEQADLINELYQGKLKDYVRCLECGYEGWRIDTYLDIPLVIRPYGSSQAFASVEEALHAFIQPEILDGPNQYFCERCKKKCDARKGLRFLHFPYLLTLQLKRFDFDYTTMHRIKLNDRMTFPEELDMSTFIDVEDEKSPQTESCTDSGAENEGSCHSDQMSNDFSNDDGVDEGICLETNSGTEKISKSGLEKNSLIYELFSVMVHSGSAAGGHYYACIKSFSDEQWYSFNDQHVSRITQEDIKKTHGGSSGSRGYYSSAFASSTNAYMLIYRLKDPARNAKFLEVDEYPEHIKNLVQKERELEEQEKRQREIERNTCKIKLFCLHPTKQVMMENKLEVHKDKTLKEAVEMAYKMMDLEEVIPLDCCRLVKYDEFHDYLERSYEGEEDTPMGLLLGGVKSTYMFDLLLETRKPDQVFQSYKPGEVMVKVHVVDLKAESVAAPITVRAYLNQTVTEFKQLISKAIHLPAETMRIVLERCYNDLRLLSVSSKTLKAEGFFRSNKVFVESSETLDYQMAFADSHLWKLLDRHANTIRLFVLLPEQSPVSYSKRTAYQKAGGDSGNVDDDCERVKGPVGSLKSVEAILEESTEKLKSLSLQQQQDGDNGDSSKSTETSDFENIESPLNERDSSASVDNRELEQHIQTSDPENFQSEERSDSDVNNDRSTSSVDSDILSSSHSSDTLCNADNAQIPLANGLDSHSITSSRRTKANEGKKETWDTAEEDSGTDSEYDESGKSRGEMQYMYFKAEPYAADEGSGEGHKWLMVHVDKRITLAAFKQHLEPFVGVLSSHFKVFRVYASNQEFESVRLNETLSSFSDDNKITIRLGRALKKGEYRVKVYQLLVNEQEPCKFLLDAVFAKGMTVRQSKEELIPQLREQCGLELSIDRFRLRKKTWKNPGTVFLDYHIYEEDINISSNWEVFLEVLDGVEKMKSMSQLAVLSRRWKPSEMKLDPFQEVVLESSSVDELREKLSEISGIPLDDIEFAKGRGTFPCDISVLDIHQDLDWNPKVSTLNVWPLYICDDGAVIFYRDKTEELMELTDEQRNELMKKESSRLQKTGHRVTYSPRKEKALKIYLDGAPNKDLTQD
In short: as §1

USP48 = target: T3, USP48 (UniProt Q86UV5)
T3 sequence (whole entry): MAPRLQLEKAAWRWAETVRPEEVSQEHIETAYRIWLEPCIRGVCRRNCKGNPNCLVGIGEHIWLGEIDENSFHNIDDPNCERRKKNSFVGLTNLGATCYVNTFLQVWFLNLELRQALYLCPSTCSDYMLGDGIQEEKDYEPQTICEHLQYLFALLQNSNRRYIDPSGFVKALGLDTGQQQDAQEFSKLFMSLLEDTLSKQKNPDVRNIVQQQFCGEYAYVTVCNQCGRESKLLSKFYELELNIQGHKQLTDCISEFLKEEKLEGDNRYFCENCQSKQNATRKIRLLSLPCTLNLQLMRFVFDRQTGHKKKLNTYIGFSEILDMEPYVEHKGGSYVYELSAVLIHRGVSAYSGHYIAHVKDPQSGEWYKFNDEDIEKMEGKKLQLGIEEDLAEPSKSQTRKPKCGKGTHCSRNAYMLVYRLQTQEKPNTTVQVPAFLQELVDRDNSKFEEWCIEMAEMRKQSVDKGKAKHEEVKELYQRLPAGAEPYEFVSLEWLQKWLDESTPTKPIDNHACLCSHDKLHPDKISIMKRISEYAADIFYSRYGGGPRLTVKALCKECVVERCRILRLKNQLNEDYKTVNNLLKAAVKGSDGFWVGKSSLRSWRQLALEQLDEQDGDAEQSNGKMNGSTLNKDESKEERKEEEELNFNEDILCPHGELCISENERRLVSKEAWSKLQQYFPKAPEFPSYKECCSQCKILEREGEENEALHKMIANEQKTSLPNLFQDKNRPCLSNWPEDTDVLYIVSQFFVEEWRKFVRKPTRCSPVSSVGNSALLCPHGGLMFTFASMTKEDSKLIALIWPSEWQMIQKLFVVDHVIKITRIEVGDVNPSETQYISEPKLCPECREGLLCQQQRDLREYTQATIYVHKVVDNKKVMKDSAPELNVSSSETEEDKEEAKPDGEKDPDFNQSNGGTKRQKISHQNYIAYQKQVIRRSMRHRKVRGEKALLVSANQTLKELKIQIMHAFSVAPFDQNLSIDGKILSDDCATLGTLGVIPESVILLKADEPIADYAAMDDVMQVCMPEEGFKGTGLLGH
In short: as §1

USP5 = target: T4, USP5 (UniProt P45974)
T4 sequence (whole entry): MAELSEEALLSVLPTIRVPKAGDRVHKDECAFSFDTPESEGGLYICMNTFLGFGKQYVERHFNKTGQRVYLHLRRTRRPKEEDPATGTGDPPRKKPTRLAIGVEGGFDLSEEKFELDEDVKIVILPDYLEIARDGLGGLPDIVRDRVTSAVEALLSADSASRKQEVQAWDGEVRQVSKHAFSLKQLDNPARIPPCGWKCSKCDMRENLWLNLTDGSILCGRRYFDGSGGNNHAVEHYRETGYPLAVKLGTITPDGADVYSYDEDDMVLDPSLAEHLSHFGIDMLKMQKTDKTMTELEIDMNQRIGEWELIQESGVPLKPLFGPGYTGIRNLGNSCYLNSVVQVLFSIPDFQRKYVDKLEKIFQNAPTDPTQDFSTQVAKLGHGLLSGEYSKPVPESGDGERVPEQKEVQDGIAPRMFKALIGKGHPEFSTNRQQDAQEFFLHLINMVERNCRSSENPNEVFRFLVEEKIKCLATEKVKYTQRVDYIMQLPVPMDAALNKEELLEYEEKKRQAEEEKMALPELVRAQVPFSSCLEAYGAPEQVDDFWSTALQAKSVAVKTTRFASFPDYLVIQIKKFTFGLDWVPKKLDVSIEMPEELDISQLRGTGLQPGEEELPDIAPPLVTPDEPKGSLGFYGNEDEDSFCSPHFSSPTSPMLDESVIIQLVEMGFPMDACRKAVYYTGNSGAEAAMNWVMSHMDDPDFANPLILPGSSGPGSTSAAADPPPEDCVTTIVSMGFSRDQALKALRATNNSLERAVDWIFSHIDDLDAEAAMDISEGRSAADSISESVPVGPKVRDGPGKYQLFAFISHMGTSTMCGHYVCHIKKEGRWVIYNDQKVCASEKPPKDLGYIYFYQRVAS
In short: as §1

USP54 = USP54 (UniProt Q70EL1)
Sequence of USP54 (Q70EL1 whole entry): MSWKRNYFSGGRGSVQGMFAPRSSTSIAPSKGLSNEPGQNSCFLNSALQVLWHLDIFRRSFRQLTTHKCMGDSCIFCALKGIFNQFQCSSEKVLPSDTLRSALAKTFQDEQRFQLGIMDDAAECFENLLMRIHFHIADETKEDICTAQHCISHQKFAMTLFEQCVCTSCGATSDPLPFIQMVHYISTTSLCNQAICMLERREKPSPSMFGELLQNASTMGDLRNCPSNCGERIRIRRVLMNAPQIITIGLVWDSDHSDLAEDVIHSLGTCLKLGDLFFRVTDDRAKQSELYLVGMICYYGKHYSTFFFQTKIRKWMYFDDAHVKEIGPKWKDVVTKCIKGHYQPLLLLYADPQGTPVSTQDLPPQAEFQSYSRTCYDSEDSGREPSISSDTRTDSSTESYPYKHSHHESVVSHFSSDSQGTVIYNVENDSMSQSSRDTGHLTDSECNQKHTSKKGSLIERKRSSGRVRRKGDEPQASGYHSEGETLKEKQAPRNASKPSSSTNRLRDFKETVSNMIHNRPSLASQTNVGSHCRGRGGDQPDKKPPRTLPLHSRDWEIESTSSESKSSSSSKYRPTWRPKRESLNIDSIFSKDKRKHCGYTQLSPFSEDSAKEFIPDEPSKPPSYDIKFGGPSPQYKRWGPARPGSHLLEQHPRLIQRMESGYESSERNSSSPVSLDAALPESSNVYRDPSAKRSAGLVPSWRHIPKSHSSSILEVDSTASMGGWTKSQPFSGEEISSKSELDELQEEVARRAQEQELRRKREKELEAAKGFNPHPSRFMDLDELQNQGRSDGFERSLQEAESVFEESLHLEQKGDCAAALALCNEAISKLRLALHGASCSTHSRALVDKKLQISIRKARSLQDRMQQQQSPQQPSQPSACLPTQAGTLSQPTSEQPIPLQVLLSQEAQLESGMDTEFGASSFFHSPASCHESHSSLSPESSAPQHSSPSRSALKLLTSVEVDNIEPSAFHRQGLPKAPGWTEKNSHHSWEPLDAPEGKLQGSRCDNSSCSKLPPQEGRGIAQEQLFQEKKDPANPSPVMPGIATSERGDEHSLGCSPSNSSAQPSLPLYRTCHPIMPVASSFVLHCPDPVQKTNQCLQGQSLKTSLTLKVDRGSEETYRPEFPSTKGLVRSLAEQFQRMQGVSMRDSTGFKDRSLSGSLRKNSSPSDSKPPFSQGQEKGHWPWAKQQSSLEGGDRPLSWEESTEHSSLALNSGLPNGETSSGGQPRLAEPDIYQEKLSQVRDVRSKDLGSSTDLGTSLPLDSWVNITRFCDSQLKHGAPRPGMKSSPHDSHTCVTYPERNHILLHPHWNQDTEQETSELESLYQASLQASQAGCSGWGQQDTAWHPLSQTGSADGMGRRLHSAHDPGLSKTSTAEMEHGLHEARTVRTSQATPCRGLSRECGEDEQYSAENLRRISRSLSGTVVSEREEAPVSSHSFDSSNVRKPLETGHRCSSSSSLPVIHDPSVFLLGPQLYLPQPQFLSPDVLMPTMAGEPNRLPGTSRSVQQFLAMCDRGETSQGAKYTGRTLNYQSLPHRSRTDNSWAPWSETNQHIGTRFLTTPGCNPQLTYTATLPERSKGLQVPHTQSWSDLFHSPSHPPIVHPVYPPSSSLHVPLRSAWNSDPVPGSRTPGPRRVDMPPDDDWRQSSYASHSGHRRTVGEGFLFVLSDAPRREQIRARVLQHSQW
In short: as §1

USP7 = USP7 (UniProt Q93009)
Sequence of USP7 (Q93009 whole entry, looked up): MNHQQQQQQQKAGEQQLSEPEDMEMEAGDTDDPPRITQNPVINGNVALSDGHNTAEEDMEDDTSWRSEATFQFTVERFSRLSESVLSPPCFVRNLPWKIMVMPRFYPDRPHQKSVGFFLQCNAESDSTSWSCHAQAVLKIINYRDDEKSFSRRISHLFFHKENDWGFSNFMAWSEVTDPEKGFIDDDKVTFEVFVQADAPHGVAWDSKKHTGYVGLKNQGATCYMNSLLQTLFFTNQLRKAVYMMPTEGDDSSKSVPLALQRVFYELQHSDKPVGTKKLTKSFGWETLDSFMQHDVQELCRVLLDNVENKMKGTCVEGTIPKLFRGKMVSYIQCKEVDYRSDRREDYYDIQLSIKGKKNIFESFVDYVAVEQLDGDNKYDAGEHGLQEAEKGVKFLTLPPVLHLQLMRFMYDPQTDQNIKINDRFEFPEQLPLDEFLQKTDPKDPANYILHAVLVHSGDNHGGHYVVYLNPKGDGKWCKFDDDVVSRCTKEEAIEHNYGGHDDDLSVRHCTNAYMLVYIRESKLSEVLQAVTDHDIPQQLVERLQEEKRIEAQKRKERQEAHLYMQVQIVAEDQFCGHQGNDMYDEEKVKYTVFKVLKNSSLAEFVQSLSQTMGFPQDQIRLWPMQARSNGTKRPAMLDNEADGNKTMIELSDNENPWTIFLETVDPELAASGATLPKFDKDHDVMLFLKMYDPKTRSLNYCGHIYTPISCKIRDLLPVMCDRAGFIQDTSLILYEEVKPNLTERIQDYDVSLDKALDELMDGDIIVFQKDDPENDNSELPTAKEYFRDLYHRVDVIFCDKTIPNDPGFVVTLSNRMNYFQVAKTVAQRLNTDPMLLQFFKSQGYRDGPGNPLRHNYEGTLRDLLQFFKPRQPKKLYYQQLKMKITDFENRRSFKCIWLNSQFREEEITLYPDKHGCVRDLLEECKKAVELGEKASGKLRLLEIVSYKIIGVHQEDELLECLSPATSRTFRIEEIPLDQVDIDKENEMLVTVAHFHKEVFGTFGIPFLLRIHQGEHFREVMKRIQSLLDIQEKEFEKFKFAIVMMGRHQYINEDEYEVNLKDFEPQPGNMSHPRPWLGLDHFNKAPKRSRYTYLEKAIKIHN
In short: as §1

USP8 = target: T5, USP8 (UniProt P40818)
T5 sequence (whole entry): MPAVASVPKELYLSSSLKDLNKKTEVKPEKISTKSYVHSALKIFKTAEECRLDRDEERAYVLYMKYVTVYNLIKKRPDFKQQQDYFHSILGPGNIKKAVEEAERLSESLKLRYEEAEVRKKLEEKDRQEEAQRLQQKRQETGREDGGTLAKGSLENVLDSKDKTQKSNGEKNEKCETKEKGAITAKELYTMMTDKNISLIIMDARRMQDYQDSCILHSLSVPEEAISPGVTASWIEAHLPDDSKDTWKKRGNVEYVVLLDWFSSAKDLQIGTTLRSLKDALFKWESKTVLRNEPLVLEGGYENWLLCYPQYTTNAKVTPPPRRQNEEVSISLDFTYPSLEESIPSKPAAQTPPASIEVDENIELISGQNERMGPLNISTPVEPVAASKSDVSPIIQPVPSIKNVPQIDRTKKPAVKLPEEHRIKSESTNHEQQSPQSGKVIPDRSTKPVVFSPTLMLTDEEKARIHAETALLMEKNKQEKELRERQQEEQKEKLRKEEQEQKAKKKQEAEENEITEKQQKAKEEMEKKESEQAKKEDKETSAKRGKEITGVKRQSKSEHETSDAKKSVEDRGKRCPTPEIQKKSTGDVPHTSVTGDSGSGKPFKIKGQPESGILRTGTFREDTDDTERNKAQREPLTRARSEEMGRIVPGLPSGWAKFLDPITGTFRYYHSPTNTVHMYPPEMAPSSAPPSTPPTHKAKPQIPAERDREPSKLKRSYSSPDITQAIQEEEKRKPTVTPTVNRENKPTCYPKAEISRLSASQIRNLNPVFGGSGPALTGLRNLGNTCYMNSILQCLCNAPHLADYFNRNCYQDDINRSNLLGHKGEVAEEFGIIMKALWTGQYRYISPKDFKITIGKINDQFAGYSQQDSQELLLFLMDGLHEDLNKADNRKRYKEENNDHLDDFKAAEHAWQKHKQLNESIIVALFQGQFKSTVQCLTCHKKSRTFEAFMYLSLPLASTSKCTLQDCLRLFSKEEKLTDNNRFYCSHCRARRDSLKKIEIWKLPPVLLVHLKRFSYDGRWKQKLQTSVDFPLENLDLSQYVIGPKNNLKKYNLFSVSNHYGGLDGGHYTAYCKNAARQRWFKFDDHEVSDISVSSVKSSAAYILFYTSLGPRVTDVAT
In short: as §1

USP9X = USP9X (UniProt Q93008)
In short: as §1

UniProt O00487 = target: UniProt O00487
Sequence of UniProt O00487 (O00487 whole entry): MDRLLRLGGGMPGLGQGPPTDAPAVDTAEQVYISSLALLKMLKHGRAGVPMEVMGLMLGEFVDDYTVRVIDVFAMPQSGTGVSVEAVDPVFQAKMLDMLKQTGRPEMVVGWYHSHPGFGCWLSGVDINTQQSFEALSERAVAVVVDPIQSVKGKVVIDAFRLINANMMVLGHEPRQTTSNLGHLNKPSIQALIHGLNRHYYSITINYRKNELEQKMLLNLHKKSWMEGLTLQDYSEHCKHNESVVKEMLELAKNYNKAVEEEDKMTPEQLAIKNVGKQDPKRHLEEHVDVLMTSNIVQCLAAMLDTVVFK
In short: as §1

Measured: log2 ratio of Biotin-Ahx-Ub-VS probe labelling

O=C(CCl)NCc1ccc(N2CCOCC2)nc1
inactive: USP42 -0.0847 | USP46 0.0882 | USP47 -0.466 | USP48 -0.188 | USP5 -0.217 | USP54 0.658 | USP7 -0.147 | USP8 -0.289 | USP9X -0.26 | UniProt O00487 -0.226
